In the supplement of paper PMC8728848:
About 410 targets per protein were measured; listed, in parts, are those with the strongest signals and a random draw of the rest.

How the values were obtained:
Assay in all cases: glycan array binding signal (z-score within array); higher = stronger binding
Details in all cases: glycan notation: IUPAC condensed, linker removed
[1] = test system: Gal(b1-3)[Fuc(a1-4)]GlcNAc(b1-3)Gal(b1-3)[Fuc(a1-4)]GlcNAc
Procedure, shortened: (§1)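 Glycan array data came from 3228 arrays in the Consortium for Functional Glycomics database, and only arrays with an available protein sequence were kept. Glycan names were put into IUPAC-condensed notation, and columns mapping to the same glycan were averaged. The binding signal is a within-array Z-score, averaged across arrays of one protein sequence run at different concentrations or buffers and across linkers. A negative Z-score can be read as non-binding.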

[2] = test system: Gal(b1-3)[Fuc(a1-4)]GlcNAc(b1-6)GalNAc
Procedure, shortened: as §1

Gal(b1-4)Gal = test system: Gal(b1-4)Gal
Procedure, shortened: as §1

Gal(b1-4)Glc6S = test system: Gal(b1-4)Glc6S
Procedure, shortened: as §1

[3] = test system: Gal(b1-3)[Fuc(a1-4)]GlcNAc
Procedure, shortened: as §1

[4] = test system: Gal(b1-3)[Neu5Ac(a2-6)]GalNAc
Procedure, shortened: as §1

[5] = test system: Gal(b1-3)[Fuc(a1-4)]GlcNAc(b1-2)Man(a1-3)[Gal(b1-3)[Fuc(a1-4)]GlcNAc(b1-2)Man(a1-6)]Man(b1-4)GlcNAc(b1-4)[Fuc(a1-6)]GlcNAc
Procedure, shortened: as §1

[6] = test system: Gal(b1-3)[Fuc(a1-4)]GlcNAc(b1-3)Gal(b1-4)[Fuc(a1-3)]GlcNAc
Procedure, shortened: as §1

[7] = test system: Gal(b1-3)[Fuc(a1-4)]GlcNAc(b1-3)Gal(b1-4)GlcNAc
Procedure, shortened: as §1

[8] = test system: Gal(b1-4)GalNAc(b1-3)[Fuc(a1-2)]Gal(b1-4)GlcNAc
Procedure, shortened: as §1

## SiiE (Salmonella typhimurium), A0A0H3NVH0
[1]
  glycan array binding signal (z-score): -0.613

## AgI/II Vhelical-GFP (Streptococcus mutans)
[2]
  glycan array binding signal (z-score): 1.08
Gal(b1-4)Gal
  glycan array binding signal (z-score): 2.56
Gal(b1-4)Glc6S
  glycan array binding signal (z-score): -0.148

## Epa22
[3]
  glycan array binding signal (z-score): -0.223
[4]
  glycan array binding signal (z-score): 3.02
Gal(b1-4)Glc6S
  glycan array binding signal (z-score): -0.061

## Actinohivin (Actinomycete K97)
[5]
  glycan array binding signal (z-score): 2.06

## SpGH101 (Streptococcus pneumoniae), Q8DR60
[5]
  glycan array binding signal (z-score): 0.539
[6]
  glycan array binding signal (z-score): -0.146

## Wza (Escherichia coli), P0A930
[7]
  glycan array binding signal (z-score): 1.14
[2]
  glycan array binding signal (z-score): 2.92

## BambL (Burhholderia ambifaria), Q0B4G1
[5]
  glycan array binding signal (z-score): -0.066
[8]
  glycan array binding signal (z-score): -0.283
